# Columns and labels:
# [1] = target: Sphingosine kinase 1 (Homo sapiens) (UniProt Q9NYA1); conditions: at 1 µM;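 further: mean SPHK1 inhibition value reported from the GSK PKIS kinase panel screen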
# [2] = target: T1, Sphingosine kinase 2 (Homo sapiens) (UniProt Q9NRA0); conditions: at 0.1 µM
# T1 sequence (whole entry): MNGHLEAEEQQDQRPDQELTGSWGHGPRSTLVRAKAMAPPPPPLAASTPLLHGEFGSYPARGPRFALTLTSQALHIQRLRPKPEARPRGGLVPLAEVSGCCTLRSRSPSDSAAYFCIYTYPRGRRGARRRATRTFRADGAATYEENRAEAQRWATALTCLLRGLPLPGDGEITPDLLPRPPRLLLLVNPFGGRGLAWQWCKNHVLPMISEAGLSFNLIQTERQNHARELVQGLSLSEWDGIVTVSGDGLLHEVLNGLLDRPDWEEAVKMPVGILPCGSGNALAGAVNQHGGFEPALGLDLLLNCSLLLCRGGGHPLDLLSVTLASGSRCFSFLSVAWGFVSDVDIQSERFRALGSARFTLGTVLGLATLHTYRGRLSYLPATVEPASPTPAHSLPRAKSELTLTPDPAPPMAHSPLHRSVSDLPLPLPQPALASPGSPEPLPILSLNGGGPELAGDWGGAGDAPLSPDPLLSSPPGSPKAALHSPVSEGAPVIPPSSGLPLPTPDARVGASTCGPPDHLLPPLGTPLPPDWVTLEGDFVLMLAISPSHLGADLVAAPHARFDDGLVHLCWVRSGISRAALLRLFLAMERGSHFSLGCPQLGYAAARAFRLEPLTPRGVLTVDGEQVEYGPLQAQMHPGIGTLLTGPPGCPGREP
# [3] = target: T1, Sphingosine kinase 2 (Homo sapiens); conditions: at 1 µM
# [4] = target: Casein kinase II subunit alpha (Homo sapiens) (UniProt P68400); conditions: at 0.1 µM
# Chain of Casein kinase II subunit alpha (Homo sapiens) (P68400 whole entry, looked up): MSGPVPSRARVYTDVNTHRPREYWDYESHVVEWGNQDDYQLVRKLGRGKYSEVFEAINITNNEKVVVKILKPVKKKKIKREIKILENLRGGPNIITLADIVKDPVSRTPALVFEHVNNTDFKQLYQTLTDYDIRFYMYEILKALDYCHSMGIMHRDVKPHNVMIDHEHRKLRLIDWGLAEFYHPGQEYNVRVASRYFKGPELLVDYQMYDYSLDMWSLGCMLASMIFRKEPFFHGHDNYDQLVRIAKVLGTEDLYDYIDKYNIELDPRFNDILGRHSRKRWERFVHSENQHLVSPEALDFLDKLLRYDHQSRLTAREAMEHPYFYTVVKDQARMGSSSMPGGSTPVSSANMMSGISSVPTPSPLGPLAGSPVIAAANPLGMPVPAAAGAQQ
# [5] = target: Casein kinase II subunit alpha (Homo sapiens) (UniProt P68400); conditions: at 1 µM
# [6] = target: T2, Inhibitor of nuclear factor kappa-B kinase subunit alpha (Homo sapiens) (UniProt O15111); conditions: at 0.1 µM
# T2 sequence (whole entry): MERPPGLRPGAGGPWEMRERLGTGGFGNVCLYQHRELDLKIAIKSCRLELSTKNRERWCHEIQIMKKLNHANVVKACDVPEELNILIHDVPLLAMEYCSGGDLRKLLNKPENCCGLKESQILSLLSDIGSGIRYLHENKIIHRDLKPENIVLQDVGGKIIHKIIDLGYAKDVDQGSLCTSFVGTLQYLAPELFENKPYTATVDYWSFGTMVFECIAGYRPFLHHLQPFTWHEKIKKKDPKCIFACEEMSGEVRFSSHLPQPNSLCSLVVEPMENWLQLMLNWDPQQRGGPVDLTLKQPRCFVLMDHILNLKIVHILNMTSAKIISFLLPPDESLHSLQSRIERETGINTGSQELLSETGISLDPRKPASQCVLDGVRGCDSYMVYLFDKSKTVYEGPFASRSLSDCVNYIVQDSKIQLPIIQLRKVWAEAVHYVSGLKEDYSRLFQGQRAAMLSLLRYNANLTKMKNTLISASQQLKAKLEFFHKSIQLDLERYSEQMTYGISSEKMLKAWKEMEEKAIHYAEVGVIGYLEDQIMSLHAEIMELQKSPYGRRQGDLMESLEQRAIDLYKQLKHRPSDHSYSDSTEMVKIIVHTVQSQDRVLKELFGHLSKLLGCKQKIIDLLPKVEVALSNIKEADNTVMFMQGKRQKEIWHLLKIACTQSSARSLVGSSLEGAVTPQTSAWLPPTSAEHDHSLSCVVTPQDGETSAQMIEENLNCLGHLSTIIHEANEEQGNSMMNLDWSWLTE
# [7] = target: T2, Inhibitor of nuclear factor kappa-B kinase subunit alpha (Homo sapiens); conditions: at 1 µM
# [8] = target: T3, Inhibitor of nuclear factor kappa-B kinase subunit beta (Homo sapiens) (UniProt O14920); conditions: at 0.1 µM
# T3 sequence (whole entry): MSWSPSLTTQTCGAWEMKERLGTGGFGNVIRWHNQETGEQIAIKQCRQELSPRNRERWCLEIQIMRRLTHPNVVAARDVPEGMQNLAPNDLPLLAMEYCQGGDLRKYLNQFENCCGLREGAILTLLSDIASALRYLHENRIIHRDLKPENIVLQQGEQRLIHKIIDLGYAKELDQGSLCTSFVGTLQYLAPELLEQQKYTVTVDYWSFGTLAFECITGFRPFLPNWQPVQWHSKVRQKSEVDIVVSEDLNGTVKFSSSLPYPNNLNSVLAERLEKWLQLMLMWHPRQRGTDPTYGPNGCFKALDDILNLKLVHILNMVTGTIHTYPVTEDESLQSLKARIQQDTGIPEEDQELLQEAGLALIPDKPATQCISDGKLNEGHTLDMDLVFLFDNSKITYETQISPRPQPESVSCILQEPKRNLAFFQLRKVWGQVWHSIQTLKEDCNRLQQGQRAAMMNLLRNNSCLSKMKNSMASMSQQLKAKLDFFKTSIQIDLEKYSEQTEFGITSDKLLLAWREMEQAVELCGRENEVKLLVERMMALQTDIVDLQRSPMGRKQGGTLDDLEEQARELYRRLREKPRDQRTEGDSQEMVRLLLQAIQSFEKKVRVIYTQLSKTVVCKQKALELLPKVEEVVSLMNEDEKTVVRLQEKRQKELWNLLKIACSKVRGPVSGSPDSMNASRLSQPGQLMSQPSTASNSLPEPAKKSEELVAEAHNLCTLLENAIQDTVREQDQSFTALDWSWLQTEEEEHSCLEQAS
# [9] = target: T3, Inhibitor of nuclear factor kappa-B kinase subunit beta (Homo sapiens); conditions: at 1 µM
# [10] = target: T4, Inhibitor of nuclear factor kappa-B kinase subunit epsilon (Homo sapiens) (UniProt Q14164); conditions: at 0.1 µM
# T4 sequence (whole entry): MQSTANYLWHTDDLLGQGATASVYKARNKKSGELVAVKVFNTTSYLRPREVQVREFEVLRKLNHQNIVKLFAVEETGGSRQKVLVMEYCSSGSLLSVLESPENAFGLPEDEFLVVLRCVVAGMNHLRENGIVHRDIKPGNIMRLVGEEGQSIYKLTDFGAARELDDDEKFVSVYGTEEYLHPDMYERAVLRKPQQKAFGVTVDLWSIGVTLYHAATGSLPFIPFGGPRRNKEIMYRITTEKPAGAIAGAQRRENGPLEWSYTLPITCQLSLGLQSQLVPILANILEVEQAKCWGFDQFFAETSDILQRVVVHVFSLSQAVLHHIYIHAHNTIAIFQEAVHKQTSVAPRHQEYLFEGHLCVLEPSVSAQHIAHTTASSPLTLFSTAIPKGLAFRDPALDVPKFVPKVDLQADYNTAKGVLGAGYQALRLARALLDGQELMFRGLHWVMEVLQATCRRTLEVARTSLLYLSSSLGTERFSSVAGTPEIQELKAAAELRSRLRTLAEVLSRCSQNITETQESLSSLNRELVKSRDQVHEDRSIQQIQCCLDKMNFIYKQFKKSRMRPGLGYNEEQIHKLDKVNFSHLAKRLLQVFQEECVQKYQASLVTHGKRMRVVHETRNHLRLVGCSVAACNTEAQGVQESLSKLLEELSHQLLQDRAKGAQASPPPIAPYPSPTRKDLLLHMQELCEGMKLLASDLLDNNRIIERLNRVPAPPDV
# [11] = target: T4, Inhibitor of nuclear factor kappa-B kinase subunit epsilon (Homo sapiens); conditions: at 1 µM
# [12] = target: T5, Serine/threonine-protein kinase Nek1 (Homo sapiens) (UniProt Q96PY6); conditions: at 0.1 µM
# T5 sequence (whole entry): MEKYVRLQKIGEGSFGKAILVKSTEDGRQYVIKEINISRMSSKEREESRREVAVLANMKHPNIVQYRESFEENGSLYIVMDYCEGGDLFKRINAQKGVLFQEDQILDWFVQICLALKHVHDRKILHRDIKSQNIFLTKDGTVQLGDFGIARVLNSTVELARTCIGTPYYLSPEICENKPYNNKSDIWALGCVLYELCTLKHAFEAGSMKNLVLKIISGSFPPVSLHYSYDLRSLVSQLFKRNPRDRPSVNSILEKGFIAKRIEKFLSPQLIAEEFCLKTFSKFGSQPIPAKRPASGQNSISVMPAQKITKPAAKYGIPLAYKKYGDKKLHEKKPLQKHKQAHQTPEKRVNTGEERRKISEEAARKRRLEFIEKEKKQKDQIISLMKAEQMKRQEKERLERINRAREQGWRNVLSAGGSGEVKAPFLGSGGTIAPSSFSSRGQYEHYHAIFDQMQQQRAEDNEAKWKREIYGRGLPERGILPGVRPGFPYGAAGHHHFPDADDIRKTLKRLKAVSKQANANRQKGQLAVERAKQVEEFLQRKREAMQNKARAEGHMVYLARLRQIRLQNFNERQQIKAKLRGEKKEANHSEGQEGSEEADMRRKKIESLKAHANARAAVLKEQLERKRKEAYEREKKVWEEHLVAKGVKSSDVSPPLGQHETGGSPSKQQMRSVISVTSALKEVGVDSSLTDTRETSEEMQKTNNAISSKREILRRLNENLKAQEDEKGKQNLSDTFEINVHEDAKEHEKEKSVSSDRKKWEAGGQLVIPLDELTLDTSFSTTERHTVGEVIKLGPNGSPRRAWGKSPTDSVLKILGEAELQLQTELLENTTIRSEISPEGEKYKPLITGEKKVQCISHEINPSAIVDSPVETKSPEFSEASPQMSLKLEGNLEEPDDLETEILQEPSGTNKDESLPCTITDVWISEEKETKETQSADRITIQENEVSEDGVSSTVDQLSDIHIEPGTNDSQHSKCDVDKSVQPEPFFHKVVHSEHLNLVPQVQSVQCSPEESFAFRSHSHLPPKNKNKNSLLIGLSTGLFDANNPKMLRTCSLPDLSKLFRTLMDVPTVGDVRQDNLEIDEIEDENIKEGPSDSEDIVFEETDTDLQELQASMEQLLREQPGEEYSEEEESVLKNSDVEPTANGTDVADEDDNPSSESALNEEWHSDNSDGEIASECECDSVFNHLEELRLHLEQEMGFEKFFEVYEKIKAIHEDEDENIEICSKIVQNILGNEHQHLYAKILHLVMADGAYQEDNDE
# [13] = target: T5, Serine/threonine-protein kinase Nek1 (Homo sapiens); conditions: at 1 µM
# [14] = target: T6, Serine/threonine-protein kinase Nek2 (Homo sapiens) (UniProt P51955); conditions: at 0.1 µM
# T6 sequence (whole entry): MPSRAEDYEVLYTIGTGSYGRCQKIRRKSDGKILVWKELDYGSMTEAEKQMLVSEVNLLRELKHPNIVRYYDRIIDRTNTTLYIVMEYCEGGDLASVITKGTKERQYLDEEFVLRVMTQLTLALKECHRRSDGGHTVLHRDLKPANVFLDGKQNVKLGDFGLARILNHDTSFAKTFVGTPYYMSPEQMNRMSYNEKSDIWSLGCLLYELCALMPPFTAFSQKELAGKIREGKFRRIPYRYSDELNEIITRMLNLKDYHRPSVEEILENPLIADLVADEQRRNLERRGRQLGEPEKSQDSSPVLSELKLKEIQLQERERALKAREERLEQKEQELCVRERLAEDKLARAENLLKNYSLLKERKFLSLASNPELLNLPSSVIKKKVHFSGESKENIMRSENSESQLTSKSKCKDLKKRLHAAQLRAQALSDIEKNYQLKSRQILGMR
# [15] = target: T6, Serine/threonine-protein kinase Nek2 (Homo sapiens); conditions: at 1 µM
# [16] = target: Serine/threonine-protein kinase Nek6 (Homo sapiens) (UniProt Q9HC98); conditions: at 0.1 µM
# Chain of Serine/threonine-protein kinase Nek6 (Homo sapiens) (Q9HC98 whole entry): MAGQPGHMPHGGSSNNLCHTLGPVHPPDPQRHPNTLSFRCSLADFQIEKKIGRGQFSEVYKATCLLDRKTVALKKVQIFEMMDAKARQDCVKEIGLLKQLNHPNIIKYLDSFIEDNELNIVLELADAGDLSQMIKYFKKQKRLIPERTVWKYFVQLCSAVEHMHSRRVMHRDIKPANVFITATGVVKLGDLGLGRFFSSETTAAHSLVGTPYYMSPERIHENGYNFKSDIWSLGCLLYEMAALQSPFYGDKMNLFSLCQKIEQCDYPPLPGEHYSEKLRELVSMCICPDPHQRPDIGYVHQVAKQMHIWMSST
# [17] = target: Serine/threonine-protein kinase Nek6 (Homo sapiens) (UniProt Q9HC98); conditions: at 1 µM
# [18] = target: Serine/threonine-protein kinase Nek7 (Homo sapiens) (UniProt Q8TDX7); conditions: at 0.1 µM
# Chain of Serine/threonine-protein kinase Nek7 (Homo sapiens) (Q8TDX7 whole entry, looked up): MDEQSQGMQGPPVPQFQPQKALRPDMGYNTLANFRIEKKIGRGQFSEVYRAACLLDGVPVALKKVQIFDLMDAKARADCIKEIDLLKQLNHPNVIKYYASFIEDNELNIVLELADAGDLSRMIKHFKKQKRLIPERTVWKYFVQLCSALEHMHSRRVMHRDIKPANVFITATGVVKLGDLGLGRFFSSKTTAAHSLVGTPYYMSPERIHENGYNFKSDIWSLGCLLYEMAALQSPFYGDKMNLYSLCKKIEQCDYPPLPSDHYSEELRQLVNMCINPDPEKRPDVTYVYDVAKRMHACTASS
# [19] = target: Serine/threonine-protein kinase Nek7 (Homo sapiens) (UniProt Q8TDX7); conditions: at 1 µM
# [20] = target: T7, Serine/threonine-protein kinase Nek9 (Homo sapiens) (UniProt Q8TD19); conditions: at 0.1 µM;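 further: reported value is the mean percent inhibition of NEK9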
# T7 sequence (whole entry): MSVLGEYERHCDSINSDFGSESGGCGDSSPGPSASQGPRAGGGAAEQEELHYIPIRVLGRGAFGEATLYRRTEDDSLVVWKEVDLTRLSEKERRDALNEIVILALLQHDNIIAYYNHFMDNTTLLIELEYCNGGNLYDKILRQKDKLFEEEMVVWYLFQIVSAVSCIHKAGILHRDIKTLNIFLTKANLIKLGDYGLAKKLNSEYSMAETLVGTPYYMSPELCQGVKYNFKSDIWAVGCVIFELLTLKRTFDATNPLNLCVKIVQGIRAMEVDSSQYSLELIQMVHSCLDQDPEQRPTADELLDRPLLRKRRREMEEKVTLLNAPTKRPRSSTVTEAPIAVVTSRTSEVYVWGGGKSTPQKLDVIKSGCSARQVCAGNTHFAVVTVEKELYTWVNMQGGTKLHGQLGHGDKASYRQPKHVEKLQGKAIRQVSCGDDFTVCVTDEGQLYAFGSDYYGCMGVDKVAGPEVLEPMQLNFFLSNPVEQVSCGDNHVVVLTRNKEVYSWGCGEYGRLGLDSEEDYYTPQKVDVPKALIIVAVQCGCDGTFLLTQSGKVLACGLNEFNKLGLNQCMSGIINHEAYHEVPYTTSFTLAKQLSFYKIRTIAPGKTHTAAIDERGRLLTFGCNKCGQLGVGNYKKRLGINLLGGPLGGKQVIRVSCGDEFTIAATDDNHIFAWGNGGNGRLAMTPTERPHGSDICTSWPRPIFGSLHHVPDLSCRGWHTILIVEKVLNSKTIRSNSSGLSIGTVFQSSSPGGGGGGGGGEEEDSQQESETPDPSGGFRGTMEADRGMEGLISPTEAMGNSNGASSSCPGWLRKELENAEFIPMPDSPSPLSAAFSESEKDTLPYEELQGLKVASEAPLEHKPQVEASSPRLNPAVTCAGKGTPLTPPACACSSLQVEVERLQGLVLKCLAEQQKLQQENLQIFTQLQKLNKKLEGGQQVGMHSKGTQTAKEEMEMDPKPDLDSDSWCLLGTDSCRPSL
# Chain of Sphingosine kinase 1 (Homo sapiens) (Q9NYA1 whole entry): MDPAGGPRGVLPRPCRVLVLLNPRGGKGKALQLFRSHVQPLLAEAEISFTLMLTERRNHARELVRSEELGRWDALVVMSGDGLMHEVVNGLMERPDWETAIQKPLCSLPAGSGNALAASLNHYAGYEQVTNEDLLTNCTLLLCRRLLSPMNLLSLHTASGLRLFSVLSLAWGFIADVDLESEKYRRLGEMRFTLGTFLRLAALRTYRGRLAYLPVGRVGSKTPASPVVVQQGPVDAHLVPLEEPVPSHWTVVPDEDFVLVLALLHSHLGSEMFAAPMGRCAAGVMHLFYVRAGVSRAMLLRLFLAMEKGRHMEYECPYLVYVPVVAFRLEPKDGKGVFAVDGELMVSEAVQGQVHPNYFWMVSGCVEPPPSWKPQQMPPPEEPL
SMILES,inhibition [1],inhibition [2],inhibition [3],inhibition [4],inhibition [5],inhibition [6],inhibition [7],inhibition [8],inhibition [9],inhibition [10],inhibition [11],inhibition [12],inhibition [13],inhibition [14],inhibition [15],inhibition [16],inhibition [17],inhibition [18],inhibition [19],inhibition [20]
CC(C)c1ccc2c(c1)NC(=O)/C2=N/Nc1ccc(S(N)(=O)=O)cc1,-1.85%,0.61%,1.73%,4.26%,0.39%,-1.84%,-4.08%,1.01%,0.14%,-1.18%,-1.41%,0.8%,-0.15%,1.08%,0.29%,1.12%,2.08%,-0.24%,1.29%,2.87%
NS(=O)(=O)c1ccc(NC=C2C(=O)Nc3ccc4ncsc4c32)cc1,3.96%,1.68%,2.35%,15.7%,46.4%,13.6%,23.5%,10.6%,19.2%,19.3%,65.4%,3.02%,6.96%,5.94%,8.12%,1.57%,7.78%,7.6%,13.9%,9.07%
COc1cccc(-n2ncc3c(N/N=C/c4ccc(C)cc4)ncnc32)c1,1.5%,0.29%,-0.22%,-0.43%,23.1%,12%,9.99%,6.84%,9.36%,5.66%,6.9%,5.55%,9.78%,8.39%,10.7%,3.25%,3.08%,4.05%,10.1%,9.27%

# From ChEMBL document CHEMBL1961873, “Compounds: GSK PKIS; Assays: Nanosyn kinase panel” (2012)
